Inconclusive results are not listed. Entries that show only a call come without a potency. The source made the active and inactive calls. The call rests on the fitted dose curve; in most records, active means well fitted curve in the direction sought with a large enough effect; inconclusive means small, poorly fitted or top-dose-only effect, or another doubt; inactive means no such curve, though single readings can be large; an effect the other way counts as inactive or inconclusive.
Columns and labels:
[1] = biological target: Rap guanine nucleotide exchange factor 3 (Homo sapiens) (UniProt O95398); test: Confirmatory qHTS for antagonist of cAMP-regulated guanine nucleotide exchange factor 3 (EPAC1) (AID 1645880); further: nearly all actives have a fitted effect of over 55% in size; further: potency means the concentration at half of the fitted maximal effect
In short: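 Nucleotide exchange uses 100 nM EPAC1, 250 nM RAP1B-BODIPY-GDP and 50 uM GDP, with compounds in a concentration-titration series. After 5 min at room temperature, fluorescence (480 nm ex/540 nm em) is read every 5 min for 30 min. Data are normalized to control ATA and DMSO.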

[2] = biological target: Rap guanine nucleotide exchange factor 3 (Homo sapiens) (UniProt O95398); test: Confirmatory qHTS for agonist of cAMP-regulated guanine nucleotide exchange factor 3 (EPAC1) (AID 1645881); further: nearly all actives have a fitted effect of over 75% in size; further: potency means the concentration at half of the fitted maximal effect;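 on activation: EPAC1 catalysed release of BODIPY-GDP from Rap1B seen as fluorescence loss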
[3] = biological target: Rap guanine nucleotide exchange factor 4 (Homo sapiens) (UniProt Q8WZA2); test: Confirmatory qHTS for agonist of cAMP-regulated guanine nucleotide exchange factor 4 (EPAC2) (AID 1645884);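 further: nucleotide exchange releases bodipy-GDP from Rap1 and this lowers its fluorescence; nearly all actives have a fitted effect of over 65% in size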; further: potency means the concentration at half of the fitted maximal effect
[4] = biological target: Rap guanine nucleotide exchange factor 4 (Homo sapiens) (UniProt Q8WZA2); test: Confirmatory qHTS for antagonist of cAMP-regulated guanine nucleotide exchange factor 4 (EPAC2) (AID 1645885); further: nearly all actives have a fitted effect of over 25% in size; further: potency means the concentration at half of the fitted maximal effect
[5] = biological target: Rap guanine nucleotide exchange factor 3 (Homo sapiens) (UniProt O95398); test: Counterscreen qHTS for antagonist of cAMP-regulated guanine nucleotide exchange factor 3 (EPAC1) (AID 1645888);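 further: fluorescence loss as bound BODIPY-GDP is released from Rap1B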
In short: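 Rap1B–BODIPY-GDP (250 nM) with 50 uM GDP; compounds pin-transferred to 9.74 nM–152 uM final (activator) or from 7.32 nM upwards (inhibitor). Fluorescence Ex/Em 480/540 nm read at 5 and 30 min, then after adding cAMP or buffer, at room temperature.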

Rap guanine nucleotide exchange factor 4 (Homo sapiens), sequence (Q8WZA2 whole entry, looked up): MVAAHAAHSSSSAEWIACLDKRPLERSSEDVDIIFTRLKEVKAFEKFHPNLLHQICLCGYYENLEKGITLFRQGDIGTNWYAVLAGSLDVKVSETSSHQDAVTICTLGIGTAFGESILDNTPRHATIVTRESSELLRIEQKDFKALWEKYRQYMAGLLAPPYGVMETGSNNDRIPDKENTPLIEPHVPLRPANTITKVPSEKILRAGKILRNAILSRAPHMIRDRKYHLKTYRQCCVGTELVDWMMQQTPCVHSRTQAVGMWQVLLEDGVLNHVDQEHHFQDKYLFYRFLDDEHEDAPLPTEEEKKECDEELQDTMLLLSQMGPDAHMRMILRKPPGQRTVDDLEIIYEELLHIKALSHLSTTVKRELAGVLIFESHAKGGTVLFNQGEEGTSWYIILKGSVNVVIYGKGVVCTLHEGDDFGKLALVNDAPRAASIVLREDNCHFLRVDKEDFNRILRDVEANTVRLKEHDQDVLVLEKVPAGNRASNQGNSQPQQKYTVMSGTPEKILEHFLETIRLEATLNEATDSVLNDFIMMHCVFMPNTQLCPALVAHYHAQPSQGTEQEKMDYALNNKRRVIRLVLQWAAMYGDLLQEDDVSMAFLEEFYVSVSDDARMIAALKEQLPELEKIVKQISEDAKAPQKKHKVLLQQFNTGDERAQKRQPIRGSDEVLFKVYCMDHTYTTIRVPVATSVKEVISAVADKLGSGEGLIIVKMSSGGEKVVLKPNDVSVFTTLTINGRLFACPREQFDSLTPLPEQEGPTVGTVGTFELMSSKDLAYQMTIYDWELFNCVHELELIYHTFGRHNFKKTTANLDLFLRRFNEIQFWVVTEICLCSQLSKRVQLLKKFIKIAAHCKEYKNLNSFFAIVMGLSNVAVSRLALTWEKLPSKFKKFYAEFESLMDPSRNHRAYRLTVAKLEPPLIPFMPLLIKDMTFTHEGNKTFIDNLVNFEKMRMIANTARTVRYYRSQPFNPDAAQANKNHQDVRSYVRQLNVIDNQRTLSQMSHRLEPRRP
Rap guanine nucleotide exchange factor 3 (Homo sapiens), sequence (O95398 whole entry, looked up): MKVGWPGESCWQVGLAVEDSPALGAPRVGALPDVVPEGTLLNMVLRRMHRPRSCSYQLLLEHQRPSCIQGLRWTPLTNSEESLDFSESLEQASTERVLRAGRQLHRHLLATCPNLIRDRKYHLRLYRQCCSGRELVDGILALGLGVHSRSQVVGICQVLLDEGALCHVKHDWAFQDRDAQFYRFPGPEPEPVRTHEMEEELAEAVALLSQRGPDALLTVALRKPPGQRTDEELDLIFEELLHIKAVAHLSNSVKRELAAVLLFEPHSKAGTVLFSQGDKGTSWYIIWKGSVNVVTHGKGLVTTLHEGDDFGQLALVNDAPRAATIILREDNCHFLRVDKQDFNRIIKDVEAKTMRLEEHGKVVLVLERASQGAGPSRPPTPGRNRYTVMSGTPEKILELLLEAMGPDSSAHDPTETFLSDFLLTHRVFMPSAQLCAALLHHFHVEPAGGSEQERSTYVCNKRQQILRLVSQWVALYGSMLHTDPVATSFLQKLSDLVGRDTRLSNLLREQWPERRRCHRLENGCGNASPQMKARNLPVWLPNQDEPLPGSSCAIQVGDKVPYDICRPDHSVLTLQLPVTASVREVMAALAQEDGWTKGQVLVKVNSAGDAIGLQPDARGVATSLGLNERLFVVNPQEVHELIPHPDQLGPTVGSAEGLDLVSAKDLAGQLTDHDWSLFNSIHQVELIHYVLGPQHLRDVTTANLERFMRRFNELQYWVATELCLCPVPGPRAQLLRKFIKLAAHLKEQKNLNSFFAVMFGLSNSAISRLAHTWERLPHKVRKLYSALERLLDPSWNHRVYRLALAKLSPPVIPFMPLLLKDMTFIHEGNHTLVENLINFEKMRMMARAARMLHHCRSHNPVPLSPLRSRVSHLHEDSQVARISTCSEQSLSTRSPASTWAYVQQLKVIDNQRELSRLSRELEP

SMILES	Potency [1]	Potency [2]	Potency [3]	Potency [4]	Potency [5]	outcome [4]	activation [3]	activity change, negative = inhibition [5]
COc1ccc(C(=O)Nc2ccc(-c3cc4ccccc4oc3=O)c(C)c2)cc1Br	inactive	inactive	inactive	inactive	inactive			
O=C(O)c1ccccc1N/N=C/C1=C(N2CCOCC2)C(=C\c2ccccc2)/CC1	67.5 µM (active)	inactive	inactive	inactive	inactive			
O=C(c1ccc([N+](=O)[O-])o1)N1CCN(c2nc3c(Cl)cccc3s2)CC1	inactive	inactive	inactive	inactive	inactive			
CC1Cc2cc(/C=C3/SC(=S)NC3=O)ccc2O1 (stereo not given)	30.1 µM (active)	inactive	inactive	inactive	inactive			
Cc1ccc(S(=O)(=O)CC(=O)N(CCCN(C)C)c2nc3ccc(C)cc3s2)cc1	inactive	inactive	inactive	inactive	inactive			
COC(=O)c1cc2oc(C)cc2n1Cc1cccc(Cl)c1	inactive	inactive	inactive	inactive	inactive			
CCc1ccccc1C1=CC(=O)C[C@H](c2ccc(OC)cc2)C1	inactive	inactive	inactive	inactive	inactive			
CCOc1ccc(CN2C(=O)c3ccccc3Sc3ccc(C(=O)NCc4ccc5c(c4)OCO5)cc32)cc1	inactive	inactive	inactive		inactive	inactive [at 12.7 µM]		
CC(=O)C1=C(C)OC2(O)c3ccccc3C(=O)C12O (stereo not given)	inactive	inactive		inactive			4.3% [at 17.1 µM, percent relative to cAMP agonist control] (inactive)	-10.4% [at 30.8 µM] (inactive)
CN1N=C(C(C)(C)C)CC1=O	inactive	inactive	inactive	inactive	inactive			
COc1ccc(N/C=C2\CCc3ccccc3C2=O)cc1	inactive	89.1 µM (active)	100 µM (active)	inactive	inactive			
CCCN(CCC)Cc1cc(=O)oc2cc(C)cc(C)c12	inactive	inactive	inactive	12 µM (active)	inactive			
O=C(c1cccc(-n2cccc2)c1)N1CCN(S(=O)(=O)c2ccccc2)CC1	37.9 µM (active)	inactive	inactive	inactive	inactive			
CS(=O)(=O)c1ccc2c(c1)sc1nc(=O)c(/C=C3/C=CC(=O)C(O)=C3)c(N)n12	3.38 µM (active)	inactive	inactive	inactive	inactive			
Cc1ccc(-c2sc(-c3ccccc3)nc2CC(=O)Nc2ccccc2F)cc1	inactive	inactive	inactive	inactive	inactive			
COc1ccc(N2CCN(S(=O)(=O)c3cc4c(cc3C)NC(=O)CO4)CC2)cc1	inactive	inactive	inactive	inactive	inactive			
O=C(CN1C(=O)N/C(=C\c2ccccc2OCc2ccc(C(=O)O)cc2)C1=O)Nc1ccccc1F	28.2 µM (active)	inactive		inactive			5.81% [at 17.1 µM, percent relative to cAMP agonist control] (inactive)	-13.4% [at 30.8 µM] (inactive)
CCOC(=O)c1ccccc1NC(=O)c1c(-c2ccccc2)noc1C	inactive	inactive	inactive	inactive	inactive			
N#Cc1c(NC(=O)c2ccc(Br)o2)n(-c2ccccc2)c2nc3ccccc3nc12	50.1 µM (active)	inactive		inactive			1.83% [at 17.1 µM, percent relative to cAMP agonist control] (inactive)	-1.68% [at 30.8 µM] (inactive)
COc1ccc2oc(C(=O)CCC(=O)O)c(N)c2c1	inactive	inactive		inactive			0% [at 17.1 µM, percent relative to cAMP agonist control] (inactive)	3.66% [at 30.8 µM] (inactive)
CCOc1ccc(S(=O)(=O)n2ccc(C)n2)c2ccccc12	inactive	inactive	inactive	inactive	inactive			
COc1ccc(NS(=O)(=O)c2ccc3[nH]c4c(c3c2)CCCCCC4)cc1	inactive	inactive	inactive		inactive	inactive [at 12.7 µM]		
O=C1N=c2ccccc2=C1c1sc(Nc2ccc(O)cc2)nc1O	30.1 µM (active)	inactive	inactive	inactive	inactive			
Cc1ccnc(NS(=O)(=O)c2ccc(NC(=O)Cc3c(F)cccc3Cl)cc2)n1	inactive	inactive	inactive	inactive	inactive			

SMILES	Potency [1]	Potency [2]	Potency [3]	Potency [4]	Potency [5]	outcome [4]	activation [3]	activity change, negative = inhibition [5]
CCSc1nc2ccccc2c(=O)n1C1CCOC(C)(C)C1 (stereo not given)	inactive	inactive	inactive	inactive	inactive			
CCCc1cc(=O)[nH]c(SCC(=O)Nc2sc3c(c2C#N)CCC(C)C3)n1 (stereo not given)	89.1 µM (active)	inactive		0.135 µM (active)			4.56% [at 17.1 µM, percent relative to cAMP agonist control] (inactive)	-6.17% [at 30.8 µM] (inactive)
CCN(CC)c1ccc2cc(-c3nc(-c4ccccc4F)no3)c(=O)oc2c1	inactive	50.1 µM (active)	5.01 µM (active)	4.78 µM (active)	inactive			
C=CCn1c(NC(=O)c2ccccc2Cl)c(C#N)c2nc3ccccc3nc21	35.5 µM (active)	inactive		3.01 µM (active)			-3.42% [at 17.1 µM, percent relative to cAMP agonist control] (inactive)	-7.8% [at 30.8 µM] (inactive)
CC(C)(C)c1ccc(N=C2SCC(=O)N2Cc2cccs2)cc1	inactive	inactive	inactive	inactive	inactive			
Cc1nn(CSc2c(F)c(F)c(F)c(F)c2F)c(C)c1[N+](=O)[O-]	inactive	inactive		inactive			0.798% [at 17.1 µM, percent relative to cAMP agonist control] (inactive)	-18.4% [at 30.8 µM] (inactive)
CCCC(=O)O[C@@H]1C[C@@H](C)N(C(=O)c2ccccc2)c2ccc(C)cc21	inactive	inactive	inactive	inactive	inactive			
CCCc1cc(C(=O)Nc2ccccc2C(=O)OC)no1	inactive	inactive	inactive	inactive	inactive			
COc1cc2cc(CNc3ccc(C)cc3)c(=O)n(CC(=O)Nc3ccc(F)cc3F)c2cc1OC	inactive	inactive	inactive	inactive	inactive			
Clc1ccc(CSc2nnc(-c3ccncc3)s2)cc1	inactive	inactive	inactive	inactive	inactive			
O=C1NN(c2cccc(Br)c2)C(=O)/C1=C/c1ccc(-c2cc([N+](=O)[O-])ccc2O)o1	16.9 µM (active)	inactive	inactive	inactive	inactive			
Cc1cccc(NC(=S)NC(=O)/C=C/c2ccco2)c1	75.7 µM (active)	inactive	inactive	inactive	inactive			
Cc1cc(C)cc(-c2nnc(SCc3ccc(C(=O)O)cc3)o2)c1	inactive	inactive		inactive			0% [at 17.1 µM, percent relative to cAMP agonist control] (inactive)	-19.9% [at 30.8 µM] (inactive)
O=C1CC(c2ccccc2)=C(c2ccccc2)C1	inactive	inactive		inactive			-2.19% [at 17.1 µM, percent relative to cAMP agonist control] (inactive)	8.98% [at 30.8 µM] (inactive)
CSc1nc2c(c(C(F)(F)F)n1)CC(C)CC2 (stereo not given)	inactive	inactive	inactive	inactive	inactive			
CCOC(=O)C1CCN(C(c2cc(OC)c(OC)c(OC)c2)c2sc3nc(C)nn3c2O)CC1 (stereo not given)	inactive	inactive		inactive			3.51% [at 17.1 µM, percent relative to cAMP agonist control] (inactive)	-38.9% [at 30.8 µM] (inactive)
Cc1cccc(C(=O)Nc2cccc(C(=O)OCc3cc(=O)n4c5c(sc4n3)CCCC5)c2)c1	inactive	inactive	inactive	inactive	inactive			
COC(=O)c1ccc(CNC(=O)/C=C/[C@H]2O[C@@H](n3cc(C)c(=O)[nH]c3=O)C[C@@H]2O)cc1	inactive	inactive	inactive	inactive	inactive			
CC(=O)c1sc(NC(=O)c2c(F)cccc2F)nc1C	inactive	inactive	inactive	inactive	inactive			
CCOC(=O)c1sc(N2C(=O)C(O)=C(C(=O)c3ccco3)C2c2cccc([N+](=O)[O-])c2)nc1C (stereo not given)	5.36 µM (active)	inactive	inactive	inactive	inactive			
O=C1C=CC(=O)c2c(O)c(N3CCN(CCOCCO)CC3)c(Br)c(O)c21	9.53 µM (active)	inactive	inactive	inactive	inactive			
COc1ccc([N+](=O)[O-])cc1NC(=S)Nc1ccccc1	inactive	inactive	inactive	inactive	inactive			
O=S1(=O)CCO[C@H]2Cc3ccccc3[C@H]2N1Cc1ccc(Cl)cc1	inactive	inactive		inactive			-2.47% [at 17.1 µM, percent relative to cAMP agonist control] (inactive)	-21.2% [at 30.8 µM] (inactive)
